Source: the supplement of paper PMC7411054
Where a name gives a salt, the structure may show the parent alone. A number with no mark means an inactive call.

system: HepG2-ACTB-RAB5A; assay: phenotypically active (imaging signature differs from DMSO and reproducible) at any of 0.3-9 uM (binary (1 = active, 0 = inactive)); higher = active; settings: treatment time: 24 h
In short: (§1)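 Fifteen reporter lines derived from A549, HepG2 and WPMY1 cells by gene editing, carrying BFP for segmentation plus GFP and RFP/FusionRed markers, were exposed to 0.3, 1, 3 or 9 µM for 24 h in four wells each and imaged live. Live-cell features from each well were normalised to solvent control wells. A well set counted as deviating when ≥3 of 4 wells lay beyond the 95th percentile of control Euclidean distances, and as reproducible when the median replicate Pearson correlation exceeded the 95th percentile of non-replicates. Phenotypic activity was assigned only when both criteria were met.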

| Compound | phenotypically active |
| --- | --- |
| CC[C@@H](C(=O)[C@@H](C)[C@@H](O)[C@H](C)[C@@H]1O[C@@H]([C@@H](CC)C(=O)O)CC[C@@H]1C)[C@H]1O[C@]2(C=C[C@@H](O)[C@]3(CC[C@@](C)([C@H]4CC[C@](O)(CC)[C@H](C)O4)O3)O2)[C@H](C)C[C@@H]1C [Salinomycin Sodium] | 1 (active) |
| CC[C@@H](CO)NC(=O)[C@@H]1C=C2c3cccc4c3c(cn4C)C[C@H]2N(C)C1 [methysergide] | 0 |
| CN1C[C@H](C(=O)N[C@]2(C)O[C@@]3(O)[C@@H]4CCCN4C(=O)[C@H](Cc4ccccc4)N3C2=O)C=C2c3cccc4[nH]cc(c34)C[C@H]21 [ergotamine] | 1 (active) |
| C[C@H](CCC(=O)O)C[C@H](C)C[C@H](C)C(=O)/C=C(\O)[C@H](C)C[C@H](C)C/C=C/[C@@H](C)[C@@H](O)[C@@H](C)[C@@H](O)C[C@@H]1CC[C@@](C)([C@H]2CC[C@@](C)([C@@H](C)O)O2)O1 [Ionomycin free acid] | 0 |
| N#CC(C#N)=NNc1ccc(OC(F)(F)F)cc1 | 1 (active) |
| COC1=CC(C)=C[C@@H](C)[C@@H](O)[C@@H](C)CC(C)=CC=C[C@H](OC)[C@@H]([C@@H](C)[C@@H](O)[C@H](C)[C@@]2(O)C[C@@H](O)[C@H](C)[C@@H](C(C)C)O2)OC1=O [Bafilomycin A1] | 1 (active) |
| COc1cc([C@@H]2c3cc4c(cc3[C@H](O)[C@H]3COC(=O)[C@H]23)OCO4)cc(OC)c1OC [Podophyllotoxin] | 1 (active) |
| CC[C@]12C=CCN3CC[C@]4(C(=C(C(=O)OC)C1)Nc1ccccc14)[C@@H]32 [Tabersonine dichlorhydrate] | 1 (active) |

system: HepG2-CANX-COX4; assay: as above; settings: treatment time: 24 h
In short: as §1

| Compound | phenotypically active |
| --- | --- |
| CC[C@H]1CN2CC[C@H]1C[C@@H]2[C@@H](O)c1ccnc2ccc(OC)cc12 [Hydroquinidine HCl] | 1 (active) |
| COc1cc2c(c(OC)c1OC)-c1ccc(O)c(=O)cc1[C@@H](N)CC2 [Trimethylcolchicinic acid] | 1 (active) |
| C[C@@]1(CO)[C@H](O)CC[C@@]2(C)[C@H]1CC[C@H]1C[C@@H]3C[C@@]12CC[C@]3(O)CO [Aphidicolin] | 1 (active) |
| COC(=O)[C@@]1(O)C[C@H]2O[C@]1(C)n1c3ccccc3c3c4c(c5c6ccccc6n2c5c31)C(=O)NC4 | 1 (active) |
| COc1ccc(N(C(=O)Oc2c(C)cccc2C)c2ccnc(Nc3ccc(N4CCN(C)CC4)cc3)n2)c(OC)c1 | 1 (active) |
| COc1ccc2c(c[n+](C)c3c4cc5c(cc4ccc23)OCO5)c1OC [Chelerythrine chloride] | 0 |
| CC[C@@H]1C=CC=CC[C@H](C)[C@@H](O)[C@](C)(O)C(=O)[C@H](C)[C@@H](O)[C@H](C)C(=O)[C@H](C)[C@@H](O)[C@H](C)C=CC(=O)O[C@H]2[C@@H](C)[C@@H](CC1)O[C@@]1(CC[C@@H](C)[C@@H](C[C@H](C)O)O1)[C@@H]2C [Oligomycin A] | 1 (active) |
| CC(C)[C@@]1(NC(=O)[C@@H]2C[C@@H]3c4cccc5[nH]cc(c45)C[C@H]3N(C)C2)O[C@@]2(O)[C@@H]3CCCN3C(=O)[C@H](Cc3ccccc3)N2C1=O [Dihydroergocristine mesylate] | 1 (active) |
| O=c1[nH]c2ccccc2n1C1CCN(CCCC(c2ccc(F)cc2)c2ccc(F)cc2)CC1 [pimozide] | 0 |
| C[C@]12CC[C@H]3[C@@H](CC[C@]4(O)C[C@@H](O)CC[C@]34C=O)[C@@]1(O)CC[C@@H]2C1=CC(=O)OC1 [Strophanthidin] | 1 (active) |
| CN1CCC2=C[C@H](O)[C@H]3OC(=O)c4cc5c(cc4[C@H]3[C@@H]21)OCO5 [Hippeastrine hydrobromide] | 1 (active) |
| C=C1[C@@H](O)C2C=CC[C@H](C)C(=O)[C@](C)(O)C=C[C@@H](OC(C)=O)[C@]23C(=O)N[C@H](Cc2ccccc2)[C@@H]3[C@@H]1C (stereo partly drawn) [Cytochalasin D] | 1 (active) |
| COc1ccc(C[C@H]2NC[C@H](O)[C@H]2OC(C)=O)cc1 [Anisomycin] | 1 (active) |
| C[C@@H]1CC[C@H]2[C@@H](C)C(=O)O[C@@H]3O[C@@]4(C)CC[C@@H]1[C@]32OO4 [Artemisinin] | 0 |
| O=C1NC(=O)c2c1c1c3ccccc3n3c1c1c2c2ccccc2n1C1CCC3O1 | 0 |
